Measured values: PubChem BioAssay (NCI)
About 79,000 compounds went through this panel and 15% of them were active in at least one assay; those are over-represented in the sample as a whole. Rule as the data show it: active = growth inhibition above about 70%; inactive = the rest.

Assays:
[1] = NCI Yeast Anticancer Drug Screen. Data for the rad50 strain (AID 155);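 also: 0% = growth of vehicle-only cultures of the same strain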; settings: S. cerevisiae rad50 strain growth inhibition; at 50.0 µM; active compounds read high
Procedure, shortened: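 DNA repair mutant yeast, compound exposure, growth read-out; inhibition is taken relative to vehicle.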

[2] = NCI Yeast Anticancer Drug Screen. Data for the mec2-1 strain (AID 157); settings: S. cerevisiae mec2-1 strain, at 50.0 µM, active compounds read high
Procedure, shortened: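 Mutant yeast (mec2-1) grown with compound; growth inhibition relative to vehicle control reported.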

[3] = NCI Yeast Anticancer Drug Screen. Data for the sgs1 mgt1 strain (AID 161);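 also: 0% = growth of cultures given vehicle only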; settings: S. cerevisiae sgs1 mgt1 strain, at 50.0 µM, active compounds read high
Procedure, shortened: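 Yeast cells carrying a defined DNA-repair defect were exposed to test compounds. Growth inhibition was measured relative to vehicle-treated controls.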

[4] = NCI Yeast Anticancer Drug Screen. Data for the cln2 rad14 strain (AID 165);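 also: 0% = growth equal to vehicle treated cultures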; settings: S. cerevisiae cln2 rad14 strain, at 50.0 µM, active compounds read high
Procedure, shortened: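 Readout is yeast growth inhibition versus vehicle-treated controls, using a strain with cln2 and rad14 alterations exposed to compound.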

[5] = NCI Yeast Anticancer Drug Screen. Data for the bub3 strain (AID 167); settings: S. cerevisiae bub3 mutant strain, at 50.0 µM, active compounds read high
Procedure, shortened: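 In this screen, a yeast mutant lacking normal mitotic checkpoint function is challenged with compound. Relative growth versus vehicle gives the inhibition value.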

[6] = NCI Yeast Anticancer Drug Screen. Data for the mlh1 rad18 strain (AID 175); settings: S. cerevisiae mlh1 rad18 strain growth inhibition; at 50.0 µM; active compounds read high
Procedure, shortened: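 Genetically defined yeast (DNA repair-deficient) exposed to compounds; growth inhibition determined relative to vehicle.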

Measured: growth inhibition

CCCCC(/C=C\C(=O)O)CC (stereo not given)
inactive: [1] 29.7% | [2] -6.1% | [3] -11.8% | [4] 5.05% | [5] 5.75% | [6] 14.4%

CC1=C(C)Cc2c(-c3ccccc3)oc(-c3ccccc3)c2C1
inactive: [1] -13.3% | [2] -12.4% | [3] 0.7% | [4] 25.8% | [5] -7.95% | [6] -16.4%

COc1cc(-c2c(C#N)c(OC)[nH]c(=O)c2C#N)cc(OC)c1OC
inactive: [1] 3.85% | [2] 13.3% | [3] 7.55% | [4] 13.4% | [5] 1.85% | [6] -0.45%

CC1=C(N2CCCCC2)S(=O)(=O)c2ccccc2C1
inactive: [1] 42.6% | [2] 3.6% | [3] 26.5% | [4] -19.6% | [5] 8.15% | [6] 44%

CCN(CC)CCCNc1nc2ccccc2c2[nH]c3ccc(OC)cc3c12
inactive: [1] -37.4% | [2] -26.2% | [3] -41.9% | [4] -36.8% | [5] -40% | [6] -28.2%

Clc1ccc(-c2nnc(-c3ccc(Cl)c(Cl)c3)o2)cc1Cl
inactive: [1] 0.25% | [2] 9.95% | [3] 17.8% | [4] -30.5% | [5] -10.9% | [6] 22.9%

CS(=O)(=O)CC(O)(c1ccc(Cl)cc1)c1ccccn1 (stereo not given)
inactive: [1] 11.5% | [2] 0.85% | [3] -6.55% | [4] -21.6% | [5] -0.8% | [6] 3.8%

CSc1nc2cc(C)c(C)cc2[nH]1
inactive: [1] -5.1% | [2] -3.1% | [3] 27.8% | [4] -25.5% | [5] 15.1% | [6] -6.85%

CN(C)c1nc(Cl)nc2c1ncn2-c1ccccc1
inactive: [1] 9.85% | [2] -23.2% | [3] 3.1% | [4] -10.7% | [5] -31.4% | [6] -5.1%

COc1ccc2c(c1)C(=O)[C@]1(C)C3(C)OC(=O)C(c4ccccc43)[C@]21C (stereo not given in full)
inactive: [1] 2.6% | [2] -8.6% | [3] -13.8% | [4] 9.3% | [5] -17.6% | [6] 12.6%

OCC(O)C(O)C(O)C(O)C(OCc1ccccc1)OCc1ccccc1 (stereo not given)
inactive: [1] 11.3% | [2] 7.55% | [3] -23.6% | [4] -12.7% | [5] 5.1% | [6] 9.85%

CCN(CC)[Si](C)(C)N(CC)CC
inactive: [1] -20.2% | [2] -24.4% | [3] -1.2% | [4] -41% | [5] -4.5% | [6] 8.1%

C[Si](C)(C)c1ccc(C(N)=O)cc1
inactive: [1] 14.4% | [2] 16.4% | [3] 3.3% | [4] 8.3% | [5] 8.65% | [6] 8.7%

CCC(CC)NCCCNc1cc(OC)cc2cccnc12
inactive: [1] 20.8% | [2] 33.6% | [3] 53.8% | [4] 4.65% | [5] 30.9% | [6] 48.6%

CCOc1cc2c(cc1O)CC[C@@H]1[C@@H]2CC[C@]2(C)C(OS(=O)OC3CC[C@@H]4[C@H]5CCc6cc(O)c(OCC)cc6[C@@H]5CC[C@@]34C)CC[C@@H]12 (stereo not given in full)
inactive: [1] -12.8% | [2] 0.25% | [3] 4.8% | [4] 26.7% | [5] 18.6% | [6] -15.5%

CCCCCCCCCCCCCCCCN=C1C=Cc2ccccc2C1=NCCCCCCCCCCCCCCCC
inactive: [1] -0.45% | [2] 6.4% | [3] 11.6% | [4] 11.6% | [5] 5.95% | [6] 4.4%

CCOC(=O)/C(=C/n1c(=S)[nH]c2ccc([N+](=O)[O-])cc21)C(=O)c1ccccc1
inactive: [1] -7.55% | [2] -44.8% | [3] -12.9% | [4] -1.35% | [5] -16.7% | [6] -4.65%

Cc1cc(O)c(C=NC(=S)c2ccccc2)c(=O)o1
inactive: [1] -14.1% | [2] -32% | [3] 10.2% | [4] 5.3% | [5] 4.55% | [6] -40.4%

CCOC(=O)Cc1nc(Cl)c2c(C)c(C)sc2n1
inactive: [1] 29.8% | [2] 5.6% | [3] 6.9% | [4] 20.2% | [5] 24.9% | [6] 40.5%

CCOc1nc(SCC)nc2c1cnn2-c1ccccc1
inactive: [1] -8.45% | [2] -26.4% | [3] -9.9% | [4] -15.8% | [5] -1.2% | [6] -19.5%

O=C(O)C1CCc2ccccc2C1 (stereo not given)
inactive: [1] 15.4% | [2] 4.05% | [3] 9.85% | [4] -0.45% | [5] -2.4% | [6] 2.95%

CCN(CC)/[N+]([O-])=N/OCC(C)O (stereo not given)
inactive: [1] 18.4% | [2] -3.45% | [3] -3.85% | [4] 8.35% | [5] 0.55% | [6] -12.5%

O=C(Nc1ccccc1Br)c1ccc(F)cc1
inactive: [1] -0.9% | [2] 3.1% | [3] -11.3% | [4] -18.4% | [5] 14.8% | [6] 14.6%

CC(=O)Nc1cc(C)ccn1
inactive: [1] 1.2% | [2] 0.6% | [3] 10.6% | [4] -35% | [5] -2.95% | [6] 19.4%

CC(=O)OC1Cc2ccccc2C1OC(C)=O (stereo not given)
inactive: [1] -1.9% | [2] 9.4% | [3] -8.8% | [4] -9.8% | [5] -19.4% | [6] 7.1%

CCOc1ccc(/C=C2/C(=O)N(/C=C3/C(=O)Oc4ccccc4C3=O)C(=NC(C)=O)N2C)cc1
inactive: [1] 8.75% | [2] -13% | [3] -10.8% | [4] 12.7% | [5] -1.85% | [6] 2.35%

CS(=O)(=O)CCCCCCCCCCS(C)(=O)=O
inactive: [1] 9.45% | [2] 2.45% | [3] -4.35% | [4] -23.7% | [5] 5% | [6] 4.5%

Cc1ccc(S(=O)(=O)N/N=C2\CCC3CC2C3(C)C)cc1 (stereo not given)
inactive: [1] 1% | [2] 2.05% | [3] -14.2% | [4] -20.1% | [5] -6.05% | [6] 5.95%

COc1cccc2c1C(=O)OC2c1cccc2ccccc12 (stereo not given)
inactive: [1] 10.5% | [2] -7.45% | [3] 7.25% | [4] 28.2% | [5] 4.3% | [6] 16%

CC(C)(C)OC(=O)N1CCCC1C(=O)NC(c1ccccc1)c1ccccc1 (stereo not given)
inactive: [1] -35.1% | [2] -56.5% | [3] -37.5% | [4] -18.9% | [5] -13.4% | [6] -40.1%

O=[N+]([O-])c1ccc(N=P(c2ccccc2)(c2ccccc2)c2ccccc2)n2nnnc12
inactive: [1] 1.25% | [2] -27.8% | [3] -4.65% | [4] -10.2% | [5] -15.2% | [6] -6.85%

OC(c1ccccc1)(C(F)(F)F)C(F)(F)F
inactive: [1] 3% | [2] 5.85% | [3] 6.1% | [4] 14.3% | [5] 9.9% | [6] 8.75%

C=C1C(=O)SC(=NCc2ccccc2)N1C
inactive: [1] 24.4% | [2] 16.4% | [3] 19.9% | [4] 19.9% | [5] 0% | [6] 25.8%

CC1(C)CCC(C2=CC(=O)c3c(O)ccc(O)c3C2=O)O1 (stereo not given)
inactive: [1] -8.25% | [2] -17.1% | [3] 10.5% | [4] 17.9% | [5] -12.6% | [6] -2.8%

COc1ccc(Nc2nnc(-c3nsc4ccccc34)s2)cc1
inactive: [1] -2.5% | [2] -28.4% | [3] -37.9% | [4] 22.2% | [5] -27.9% | [6] -24.9%

C[n+]1cc(N)cc2ccccc21
inactive: [1] 1.65% | [2] -4.9% | [3] -6.75% | [4] 3.3% | [5] 9.8% | [6] -16.4%

COc1cccc(/C=C/c2cc3c(cc2Br)OCO3)c1
inactive: [1] 3.3% | [2] -3.35% | [3] 2.55% | [4] 3.65% | [5] 1.9% | [6] -6.3%

CC(=O)C(C(C)=O)C(c1cccnc1)C(C(C)=O)C(C)=O
inactive: [1] 2.7% | [2] 0.65% | [3] 10% | [4] 0.1% | [5] 25.3% | [6] -10.5%

CCO[C@H]1OC(=O)[C@@H]2C(c3ccc(F)cc3)=NO[C@H]12
inactive: [1] -27.1% | [2] -44.4% | [3] 0.35% | [4] 2.7% | [5] 8.95% | [6] -9.3%

COc1ccc(CCNC(=S)NCCc2ccc(OC)c(OC)c2)cc1OC
inactive: [1] -17.1% | [2] -17.1% | [3] 2.1% | [4] 20.2% | [5] 34.5% | [6] -1.4%
